Test results from the supplement of paper PMC8728848.
This excerpt belongs to a sample that is enriched for the strongest signals.

Assays:
Experiment in all cases: glycan array binding signal (z-score within array); higher = stronger binding
Settings in all cases: glycan notation: IUPAC condensed, linker removed
[1] = molecular target: Fuc(a1-2)Gal(b1-3)GalNAc(b1-3)Gal(a1-4)Gal(b1-4)Glc
How it was run: (§1)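 Columns mapping to the same glycan were averaged after glycan names were converted to IUPAC-condensed notation. The data come from 3228 arrays in the Consortium for Functional Glycomics database, limited to those with an available protein sequence. Binding is reported as a within-array Z-score averaged across arrays of one protein sequence and across linkers.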

[2] = molecular target: Fuc(a1-2)Gal(b1-3)[Fuc(a1-4)]GlcNAc
How it was run: as §1

[3] = molecular target: Fuc(a1-2)Gal(b1-3)[Fuc(a1-4)]GlcNAc(b1-2)Man(a1-3)[Fuc(a1-2)Gal(b1-3)[Fuc(a1-4)]GlcNAc(b1-2)Man(a1-3)]Man(b1-4)GlcNAc(b1-4)GlcNAc
How it was run: as §1

[4] = molecular target: Fuc(a1-2)Gal(b1-3)[Fuc(a1-4)]GlcNAc(b1-3)[Gal(b1-4)GlcNAc(b1-6)]Gal(b1-4)Glc
How it was run: as §1

[5] = molecular target: Fuc(a1-2)Gal(b1-4)GlcNAc(b1-2)Man
How it was run: as §1

[6] = molecular target: Fuc(a1-2)[Gal(a1-3)]Gal(b1-3)GlcNAc(b1-6)GalNAc
How it was run: as §1

[7] = molecular target: Fuc(a1-2)[Gal(a1-3)]Gal(b1-4)[Fuc(a1-3)]GlcNAc(b1-3)GalNAc
How it was run: as §1

[8] = molecular target: Fuc(a1-2)[GalNAc(a1-3)]Gal(b1-3)GlcNAc(b1-6)GalNAc
How it was run: as §1

[9] = molecular target: Fuc(a1-2)[GalNAc(a1-3)]Gal(b1-4)Glc
How it was run: as §1

[10] = molecular target: Gal(a1-3)Gal(b1-3)GlcNAc(b1-2)Man(a1-3)[Gal(a1-3)Gal(b1-3)GlcNAc(b1-2)Man(a1-6)]Man(b1-4)GlcNAc(b1-4)GlcNAc
How it was run: as §1

[11] = molecular target: Gal(a1-3)Gal(b1-3)[Fuc(a1-4)]GlcNAc(b1-2)Man(a1-3)[Gal(a1-3)Gal(b1-3)[Fuc(a1-4)]GlcNAc(b1-2)Man(a1-6)]Man(b1-4)GlcNAc(b1-4)GlcNAc
How it was run: as §1

[12] = molecular target: Gal(a1-3)Gal(b1-4)[Fuc(a1-3)]GlcNAc(b1-2)Man(a1-3)[Gal(a1-3)Gal(b1-4)[Fuc(a1-3)]GlcNAc(b1-2)Man(a1-6)]Man(b1-4)GlcNAc(b1-4)GlcNAc
How it was run: as §1

[13] = molecular target: Gal(a1-4)Gal(b1-4)GlcNAc(b1-3)Gal(b1-4)Glc
How it was run: as §1

Gal(a1-6)Glc = molecular target: Gal(a1-6)Glc
How it was run: as §1

Gal(b1-3)GalNAc(b1-3)Gal = molecular target: Gal(b1-3)GalNAc(b1-3)Gal
How it was run: as §1

[14] = molecular target: Gal(b1-3)GalNAc(b1-3)Gal(a1-4)Gal(b1-4)Glc
How it was run: as §1

[15] = molecular target: Gal(b1-3)GlcNAc(b1-2)Man(a1-3)[Gal(b1-3)GlcNAc(b1-2)Man(a1-6)]Man(b1-4)GlcNAc(b1-4)[Fuc(a1-6)]GlcNAc
How it was run: as §1

[16] = molecular target: Gal(b1-3)GlcNAc(b1-3)Gal(b1-4)GlcNAc(b1-2)Man(a1-3)[Gal(b1-3)GlcNAc(b1-3)Gal(b1-4)GlcNAc(b1-2)Man(a1-6)]Man(b1-4)GlcNAc(b1-4)GlcNAc
How it was run: as §1

[17] = molecular target: Gal(b1-3)GlcNAc(b1-3)Gal(b1-4)[Fuc(a1-3)]GlcNAc(b1-6)[Gal(b1-3)GlcNAc(b1-3)]Gal(b1-4)Glc
How it was run: as §1

[18] = molecular target: Gal(b1-3)GlcNAc(b1-3)GalNAc
How it was run: as §1

[19] = molecular target: Gal(b1-3)GlcNAc(b1-6)[Gal(b1-3)]GalNAc
How it was run: as §1

[20] = molecular target: Gal(b1-3)[Fuc(a1-4)]GlcNAc(b1-6)GalNAc
How it was run: as §1

Gal(b1-4)Glc6S = molecular target: Gal(b1-4)Glc6S
How it was run: as §1

[21] = molecular target: Gal(b1-4)GlcNAc(b1-2)Man(a1-3)[Gal(b1-4)GlcNAc(b1-2)Man(a1-6)]Man(b1-4)GlcNAc(b1-4)[Fuc(a1-6)]GlcNAc
How it was run: as §1

[22] = molecular target: Gal(b1-4)GlcNAc(b1-2)[Gal(b1-4)GlcNAc(b1-4)]Man(a1-3)[GlcNAc(b1-4)][Gal(b1-4)GlcNAc(b1-2)Man(a1-6)]Man(b1-4)GlcNAc(b1-4)GlcNAc
How it was run: as §1

[23] = molecular target: Gal(b1-4)GlcNAc(b1-3)Gal(b1-4)GlcNAc(b1-2)Man(a1-3)[Gal(b1-4)GlcNAc(b1-3)Gal(b1-4)GlcNAc(b1-2)Man(a1-6)]Man(b1-4)GlcNAc(b1-4)GlcNAc
How it was run: as §1

[24] = molecular target: Gal(b1-4)GlcNAc(b1-3)Gal(b1-4)GlcNAc(b1-2)Man(a1-3)[Gal(b1-4)GlcNAc(b1-3)Gal(b1-4)GlcNAc(b1-2)Man(a1-6)]Man(b1-4)GlcNAc(b1-4)[Fuc(a1-6)]GlcNAc
How it was run: as §1

B1: SUN4 (Saccharomyces cerevisiae), P53616 (protein)
chain: MGSSHHHHHHSSGLVPRGSHNGSIYGDLADFSGPYEKFEDGTIPCGQFPSGQGVIPISWLDEGGWSGVENTDTSTGGSCKEGSYCSYACQPGMSKTQWPSDQPSDGRSIGGLLCKDGYLYRSNTDTDYLCEWGVDAAYVVSELSNDVAICRTDYPGTENMVIPTYVQAGDSLPLTVVDQDTYYTWQGLKTSAQYYVNNAGISVEDACVWGSSSSGVGNWAPLNFGAGSSDGVAYLSLIPNPNNGNALNFNVKIVAADDSSTVNGECIYENGSFSGGSDGCTVSVTAGKAKFVLYN
glycan array binding signal (z-score) [1]: 0.954 | glycan array binding signal (z-score) [2]: -0.752 | glycan array binding signal (z-score) [3]: -0.207 | glycan array binding signal (z-score) [4]: 0.297 | glycan array binding signal (z-score) [5]: 0.324 | glycan array binding signal (z-score) [6]: -0.368 | glycan array binding signal (z-score) [7]: -0.487 | glycan array binding signal (z-score) [8]: -0.525 | glycan array binding signal (z-score) [9]: -0.935 | glycan array binding signal (z-score) [10]: 1.63 | glycan array binding signal (z-score) [11]: 1.91 | glycan array binding signal (z-score) [12]: 3.09 | glycan array binding signal (z-score) [13]: -0.077 | glycan array binding signal (z-score) (Gal(a1-6)Glc): -1.22 | glycan array binding signal (z-score) (Gal(b1-3)GalNAc(b1-3)Gal): -0.668 | glycan array binding signal (z-score) [14]: 0.295 | glycan array binding signal (z-score) [15]: -0.257 | glycan array binding signal (z-score) [16]: 0.342 | glycan array binding signal (z-score) [17]: -0.488 | glycan array binding signal (z-score) [18]: -0.163 | glycan array binding signal (z-score) [19]: 0.101 | glycan array binding signal (z-score) [20]: 0.835 | glycan array binding signal (z-score) (Gal(b1-4)Glc6S): -0.03 | glycan array binding signal (z-score) [21]: 0.829 | glycan array binding signal (z-score) [22]: 0.208 | glycan array binding signal (z-score) [23]: 2.66 | glycan array binding signal (z-score) [24]: 2
